Test results: PubChem BioAssay AID2384 (Southern Research Specialized Biocontainment Screening …, 2010)
Hit rate of the full screen: of about 2,300 compounds, about 1,100 (48%) were called active. The set was probably picked from earlier hits. The list shows a part of the results. Entries with a potency or affinity are not part of this list. Values without a mark were called inactive. The rule behind the calls is not given here.

Experiment: S. typhi counter-screen signal inhibition – fluorescence, 4 h, counter-screen for PhoP regulon inhibitor project, dose response (AID 2384)
Details: S. typhi GFP reporter counter-screen; series mostly up to 150 µM; inhibition: at the top concentration

| Compound | inhibition |
| --- | --- |
| O=C(NC(=S)Nc1ccc(S(=O)(=O)Nc2nccs2)cc1)c1cccnc1 | -25.2% |
| COc1nccnc1NS(=O)(=O)c1ccc(NC(=S)NC(=O)c2cccnc2)cc1 | -19.3% |
| C=C(C)COc1ccc2c(C)c(CCC(=O)NC3CC3)c(=O)oc2c1 | 9.62% |
| O=C1C(Cl)=C(NCc2cccnc2)C(=O)c2ccccc21 | -10.2% |
| O=C(c1ccccc1)N1CCN(c2ccc([N+](=O)[O-])c(NCc3ccco3)c2)CC1 | 12.7% |
| CCCC(=O)Nc1c2c(nn1-c1ccc(C)cc1C)CSC2 | -2.67% |
| NC(N)=NC(N)=Nc1cccc2ccccc12 | 17.7% |
| Cc1c(C(=O)O)oc2c3c(ccc12)OCCO3 | 37% |
| Cc1ccnc(NS(=O)(=O)c2ccc(N=CC3=C(O)CC(C)(C)CC3=O)cc2)n1 | -5.31% |
| N#Cc1nc(Cc2cccc3ccccc23)oc1NCCCN1CCOCC1 | 33.6% |
| N#Cc1nc(Cc2ccccc2)oc1NCCN1CCOCC1 | 5.87% |
| CCCNC(=O)COc1ncnc2sc(C)c(C)c12 | -23.9% |
| COc1ccc(-n2cnc3c(sc4nc(N5CCOCC5)c5c(c43)CCCC5)c2=O)cc1 | -10.8% |
| Cc1cc(=O)oc2c(CN(C)Cc3ccccc3)c(O)ccc12 | 8.32% |
| CC(C)(C)NC(=O)c1ccc2c3c(cccc13)CC2 | 11.2% |
| Cc1ccc(C(=O)N2C(=S)C(c3ccc(F)cc3)=NC23CCN(C)CC3)cc1 | 39.8% |
| COC(=O)c1ccc(C)c(NC(=O)CN2C(=O)c3ccccc3S2(=O)=O)c1 | -9.18% |
| CC(C)(C)Nc1nc(-c2ccccn2)nc2ccccc12 | 30.1% |
| COC(=O)c1ccccc1NC(=O)CSc1ncn[nH]1 | 4.44% |
| O=C1Nc2ccccc2C1=Nc1ccc(S(=O)(=O)Nc2nccs2)cc1 | -49.4% |
| CCc1nc(C)ccc1OCC(=O)NCCCN(C)C | 16.7% |
| Cc1ccc(-c2nc(C(=O)NCCCN(C)C)cc3c2[nH]c2ccccc23)cc1 | 32.1% |
| Oc1ccc(C=Nc2ccc3ncccc3c2)c(O)c1 | 26.2% |
| Cc1ccc(C2CC(=O)NC(SCCC(C)C)=C2C#N)cc1 (stereo not given) | -19.8% |
| C=CCN1C(=O)C(O)(CC(=O)c2c(C)n[nH]c2C)c2cc(Br)ccc21 (stereo not given) | 7.21% |
| Cc1cc[n+](CC(=O)c2ccc(NC(=O)c3ccccc3)cc2)cc1 | 29.7% |
| CCc1ccc2c(c1)CCCN2C(=O)c1ccccc1C(=O)O | -19% |
| COc1ccc2c(c1)cc1n2CCN=C1N | 23% |

| Compound | inhibition |
| --- | --- |
| COc1c(N2CCN(C(=S)NCc3ccccc3)C(C)C2)c(F)cc2c(=O)c(C(=O)O)cn(C3CC3)c12 (stereo not given) | 20.9% |
| CCCC(=O)c1c(NC)cc(C)oc1=O | 26.1% |
| Cc1c(-c2ccccc2)[n+](=O)c2c(n1[O-])CCCC2 | 14.9% |
| O=C(Nc1ccc(F)cc1)C1CCC(CNc2c(N3CCCCC3)c(=O)c2=O)CC1 (stereo not given) | -9.7% |
| Nc1nc(N2CCN(c3ccccn3)CC2)nc2ccccc12 | 3.48% |
| Cc1ccc(Cn2c(=N)c(C(=O)NCCN3CCOCC3)cc3c(=O)n4ccccc4nc32)cc1 | 16.7% |
| CCOc1ccccc1NC(=O)CSc1nc(N)c(C#N)cc1C#N | 4.14% |
| CN1CCc2nc(SCC(=O)Nc3cccc(F)c3)c(C#N)c(-c3cccs3)c2C1 | -20.1% |
| COCCn1c(SCC(=O)Nc2nnc(C)s2)nnc1-c1c[nH]c2ccccc12 | 15.5% |
| N#CCCn1ncc2ccccc21 | -3.13% |
| C=CCOC(=O)C1=C(C)NC2(O)c3ccccc3C(=O)C12O (stereo not given) | -19.4% |
| COC(=O)c1ccc(Cn2cnc3ccccc3c2=O)cc1 | 16.1% |
| N#C/C(=C\c1ccc[nH]1)C(=O)NC1CC1 | 4.86% |
| O=c1c2ccccc2nc2n1CCc1c-2[nH]c2ccccc12 | 2.11% |
| CC1(C)Oc2ccc3ccc(=O)oc3c2/C(=C/NCCN/C=C2\C(=O)C(C)(C)Oc3ccc4ccc(=O)oc4c32)C1=O | 0.81% |
| Cn1nnnc1SCC(=O)Nc1ccccc1-c1ccccc1 | 8.28% |
| CC1CCN(C(=O)CSc2nnc(Cc3cc(=O)[nH]c(=O)[nH]3)n2-c2ccc(Cl)cc2)CC1 | -0.09% |
| Cn1c(CCN2CCN(c3ccccn3)CC2)nc2cc(NC(=O)COc3ccccc3)ccc21 | 13.6% |
| CCOC(=O)N1CCC(=NNc2ccnc3cc(Cl)ccc23)CC1 | 39.4% |
| O=C(c1ccc2c(c1)[nH]c(=S)n1c3ccccc3nc21)N1CCN(c2cccc(Cl)c2)CC1 | 18.8% |
| C(=N\Nc1nc2ccccc2[nH]1)/c1ccc2ncccc2c1 | -2.51% |
| O=C(CSc1ccccn1)N/N=C/c1c[nH]c2ccccc12 | 35.6% |
| Cn1cnnc1SCC(=O)Nc1ccc2nc(SCc3ccccc3)sc2c1 | 13.9% |
| COC(=O)CC1C(=O)NCCN1C(=O)CSc1nc2ccc([N+](=O)[O-])cc2s1 (stereo not given) | 16.1% |
| CCN1C(=O)N/C(=C/c2cc(C)n(Cc3ccccc3)c2C)C1=O | -15.1% |
| Cc1cccc(OCC(=O)Nc2nonc2NC(=O)COc2cccc(C)c2)c1 | 13.2% |
| CC(=O)Nc1ccc(NC(=O)CSc2ccc(-c3ccco3)nn2)cc1 | 1.22% |
